Rows were chosen to be rich in hits. Some 2.8% of all compounds tested hit in one or more screens of this group.
Pol iota inh = DNA polymerase iota (human) inhibition; Q9UNA4; Pol iota fluorescent replication assay, 10 min; Potency, µM (series often up to 115 µM), for the others: at the top dose activity, negative = inhibition, actives largely listed as inhibitors; 390,000 compounds, 1% hits; AID 588590; further: potency means the concentration at half of the fitted maximal effect
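Pol iota at 10 nM preincubated 15 min with compounds at room temperature; reaction started with fluorescent substrate, 50 nM final. Fluorescence read kinetically at 0 and 10 min; buffer-only wells as negative control.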
WRN helicase inh = WRN helicase (human) inhibition. WRN helicase unwinding, fluorescent forked duplex, kinetic. AID 651768. 360,000 compounds, 0.46% hits. Potency, µM (series often up to 114 µM), without a hit: at the top dose activity change, negative = inhibition, usual class: inhibitors. Q14191; further: potency means the concentration at half of the fitted maximal effect; on the % scale 0 is the no-effect control and ±100 the full control effect; nearly all actives have a fitted effect of over 55% in size
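Kinetic fluorescence helicase assay: unwinding of a quenched forked DNA duplex (100 nM final) with 2 mM ATP final raises red fluorescence (525/598 nm). Compounds sat 15 min at room temperature with 20 nM WRN beforehand.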
Pol eta inh-1 = inhibitors of human DNA polymerase eta; Q9Y253; recombinant Pol eta, fluorescent DNA replication assay; Potency, µM (doses to about 114 µM), inactives show top-dose activity change, negative = inhibition, usual class: inhibitors; 390,000 compounds, 1.2% hits; further: potency means the concentration at half of the fitted maximal effect; on the % scale 0 is the no-effect control and ±100 the full control effect
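Pol eta (10 nM) was preincubated with compounds for 15 min at room temperature, after which fluorescent replication substrate (50 nM final) was added to start the reaction. Fluorescence was read kinetically at 0 and 10 min.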
Pol kappa inh-1 = inhibitors of human DNA polymerase kappa; 400,000 compounds, 0.53% hits; purified Pol kappa, fluorescent DNA synthesis assay, 10 min; Potency, µM (highest dose often 107 µM), without a hit: at the top dose activity, negative = inhibition, most hits filed as inhibitors; further: potency means the concentration at half of the fitted maximal effect; on the % scale 0 is the no-effect control and ±100 the full control effect
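10 nM Pol kappa was preincubated with compounds for 15 min at room temperature. Reaction started with 50 nM (final) substrate. Fluorescence read kinetically at 0 and 10 min.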
PI5P4K alpha inh = inhibitors of human PI5P4K alpha | P48426 | PI5P4Kalpha enzyme, ADP-Glo luminescence, 60 min; stronger effect = lower value | max response, % | 330,000 compounds, 1.2% hits | AID 652105; active means max response of -50% or lower; inconclusive means between -30% and -50%; inactive means -30% or higher; further: value at the top dose of about 77 µM; on the % scale 0 is the no-effect control and ±100 the full control effect
Target sequence (P48426 whole entry, looked up): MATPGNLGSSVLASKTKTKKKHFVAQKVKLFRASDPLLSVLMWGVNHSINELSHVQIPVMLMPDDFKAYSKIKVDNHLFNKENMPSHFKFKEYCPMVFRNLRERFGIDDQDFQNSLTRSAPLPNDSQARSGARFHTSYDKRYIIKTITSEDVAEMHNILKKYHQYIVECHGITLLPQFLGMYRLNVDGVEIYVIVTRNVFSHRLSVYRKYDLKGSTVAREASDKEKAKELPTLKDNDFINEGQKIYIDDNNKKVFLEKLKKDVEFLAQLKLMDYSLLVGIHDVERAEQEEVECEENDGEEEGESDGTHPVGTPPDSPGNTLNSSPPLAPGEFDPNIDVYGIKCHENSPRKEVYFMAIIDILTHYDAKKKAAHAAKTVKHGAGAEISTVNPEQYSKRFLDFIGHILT
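PI5P4Kalpha ADP-Glo assay; 5 microM ATP final; 60 min RT reaction; HEPES pH 7.4/EGTA/CHAPS, 5% DMSO; controls lacking substrate or enzyme; luminescent end-point.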
POLB inh = blocks human DNA polymerase beta activity. AID 485314. Pol beta primer extension/strand displacement, fluorescence kinetic. Potency, µM (top dose mostly 114 µM), for the others: at the top dose activity change, negative = inhibition, actives largely listed as inhibitors. P06746. 340,000 compounds, 1.3% hits; further: potency means the concentration at half of the fitted maximal effect; on the % scale 0 is the no-effect control and ±100 the full control effect
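Pol beta (10 nM) was preincubated with compound for 15 min at room temperature. The reaction was then started with 50 nM substrate and read immediately and after a further 10 min at room temperature.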
GALK confirm = confirmation of human galactokinase (GALK) inhibitors; shares compounds with Pol eta inh-1; AID 2015; purified GALK, Kinase-Glo ATP depletion luminescence; 150 compounds, 70% hits; Potency, µM (titrated, usually from 115 µM), inactives show at the top dose activity, negative = inhibition, most hits filed as inhibitors
Redox cycling = redox cycling activity in phenol red-HRP assay; shares compounds with Pol eta inh-1; Phenol red-HRP H2O2 redox cycling, absorbance 600 nm; Potency, µM (top dose mostly 115 µM), inactives show at the highest dose activity change, negative = H2O2 signal, usual class: inhibitors; 150 compounds, 40% hits; AID 2035
HEK293 viability = HEK-293 cytotoxicity, GALK inhibitor secondary. shares compounds with Pol eta inh-1. HEK-293 viability, ATP luminescence (CellTiter-Glo), 24/48 h. Potency, µM (highest dose often 46.1 µM), inactives show at the highest dose activity change, negative = cytotoxicity, usual class: inhibitors. 170 compounds, 10% hits. AID 2547; further: potency means the concentration at half of the fitted maximal effect; on the % scale 0 is the no-effect control and ±100 the full control effect
Pol kappa inh-2 = Pol kappa (human) inhibition, cherry-pick confirmation | shares compounds with Pol eta inh-1 | purified Pol-kappa, fluorescent strand-displacement substrate | Potency, µM, hits mostly inhibitors | 920 compounds, 76% hits | AID 720501; further: potency means the concentration at half of the fitted maximal effect
Pol eta inh-2 = confirmation of human DNA polymerase eta inhibitors; shares compounds with Pol eta inh-1; Pol eta primer extension, TAMRA/BHQ fluorescence, 10 min; Potency, µM, most hits filed as inhibitors; 2,600 compounds, 64% hits; AID 720502; further: potency means the concentration at half of the fitted maximal effect
Active calls of the source: *; ? = inconclusive; . = no result shown; [ ] = remark or other dose. Unless noted, the call rests on the fitted dose curve; in most records, active means well fitted curve in the direction sought with a large enough effect; inconclusive means small, poorly fitted or top-dose-only effect, or another doubt; inactive means no such curve, though single readings can be large; an effect the other way counts as inactive or inconclusive.

SMILES | Pol iota inh | WRN helicase inh | Pol eta inh-1 | Pol kappa inh-1 | PI5P4K alpha inh | POLB inh | Pol eta inh-2 | others
CCc1ccc(NC(=O)Cc2c(C(=O)O)c(C)cn2C)cc1 | 25% | . | -7% | -5%[60.1 µM] | . | 10% | .
Cc1ccc(/C=C/C(=O)Nc2nccs2)o1 | 64% | 3% | -3% | 3% | -5 | 86% | .
Cc1cccc(OC(C)C(=O)N2CCC(c3nc4ccccc4o3)CC2)c1C (stereo not given) | 33% | . | -19% | -24% | . | -5% | .
O=C1c2cc(O)cc(O)c2C(=O)c2c1cc(O)c([C@@H](CO)CCO)c2O | ? | -13%[11.6 µM] | 45µM* | 79µM* | -51* | . | ?
Cc1cc(C(=O)NCc2cc(C(=O)O)co2)co1 | ? | -16% | 20µM* | 79µM* | -1 | -7% | 30* | Pol kappa inh-2=17*
C/C=C/C=C\C(=O)Nc1cccc(C2=NOC3(C2)C[C@@H](C(N)=O)N(C(=O)c2cc([N+](=O)[O-])cc([N+](=O)[O-])c2)C3)c1 (stereo not given in full) | ? | 1% | -6% | 6% | -24 | -8% | .
CSC1=NSC2=NC(=O)/C(=C\c3coc4ccccc4c3=O)C(=N)N12 | ? | 56µM* | 13µM* | ? | -57* | 25µM* | ?
O=C(O)CCCC(=O)Nc1cc([N+](=O)[O-])ccc1O | 12% | -6% | -6% | -9% | 1 | 23% | .
c1cc2c3c(cccc3c1)C(N1CCOCC1)=N2 | 66% | -2% | -4% | -11% | 2 | -14% | .
COc1cc(/C=N\NC(=O)c2ccc(-c3ccccc3)cc2)cc(OC)c1OC(C)=O | 3% | -8% | -3% | -24% | 5 | ? | .
Cc1csc(N=Cc2ccc([N+](=O)[O-])o2)n1 | . | ? | 18µM* | . | -82* | . | ?
CC1(C)CC(=O)C2=C(C1)NC(Nc1nc3ccccc3o1)=NC2c1cccc(F)c1 (stereo not given) | 36% | . | . | -23% | . | . | . | HEK293 viability=-3%
COc1cc(/C=C2\SC(=S)N(NS(=O)(=O)c3ccc(C)cc3)C2=O)ccc1O | 40µM* | 45µM* | ? | ? | -68* | 40µM* | . | Pol kappa inh-2=?
Nc1ccc(/C=C/c2nc3ccccc3s2)cc1 | -20% | . | . | -23% | . | . | .
Cc1nnc(SCC2=C(C(=O)O)N3C(=O)C(NC(=O)C(C)n4nc(C(F)(F)F)cc4C)C3SC2)s1 (stereo not given) | -19% | -12%[11.6 µM] | 22µM* | -33% | 1 | 18µM* | 27*
CN(C)N=Nc1ccc(/C=C2\C=Cc3ccccc32)cc1 | 5% | . | . | -7% | . | . | .
Cc1ccccc1OCCCCCNCCO | ? | -3% | -15% | -4% | . | -1% | .
Cc1ccc(C)c(NC(=O)CCNS(=O)(=O)c2ccc3[nH]c(=O)oc3c2)c1 | -17% | -10%[11.6 µM] | 22µM* | 3% | 1 | 11µM* | ?
O=C(O)/C(=C\c1ccc(C(F)(F)F)cc1)c1ccc(S(=O)(=O)N2CCCC2)s1 | -5% | -2% | -1% | -14% | -3 | . | .
CCN1CCN(CCNC(=O)c2ccc3nc(-c4cccc(C)c4)c(-c4cccc(C)c4)nc3c2)CC1 | -1% | 6%[57.1 µM] | -25% | 12% | 11 | 19% | . | GALK confirm=?;Redox cycling=-27%;HEK293 viability=?
O=S(=O)(Nc1c(S(=O)(=O)c2ccccc2)c2nc3ccccc3nc2n1C1CCCCC1)c1ccccc1 | 3.5µM* | -33% | 22µM* | -16% | -2 | 3% | . | Pol kappa inh-2=30*
O=C1NC(=S)SC1=C1CCCC1 | ? | 45µM* | 20µM* | 14µM* | ? | 22µM* | ?
Cc1ccc(S(=O)(=O)CCC(=O)OCC(=O)Nc2sccc2C#N)cc1 | . | -2% | 28µM* | . | -60* | . | ?
CN(C1CCCCC1)S(=O)(=O)c1cc2c3c(c1)CCN3C(=O)CC2 | -29% | -5% | -19% | 2% | -1 | . | .
CN(C)S(=O)(=O)N(CC(=O)NCCSc1ccccc1)c1ccccc1 | 10% | . | -12% | -9% | . | -14% | .
COc1ccc(NC(=O)[C@@H]2CC=C[C@@H]3CCN(C4CC4)C(=O)[C@@H]32)cc1 | 49% | . | . | -7% | . | . | .
COc1ccc(Cn2c(O)c(C=Nc3ccccc3C(=O)O)c3ccccc3c2=O)cc1 | ? | ? | 20µM* | -45% | -13 | ? | 67*
CC(=O)COC(=O)C1CCN(S(=O)(=O)c2cc([N+](=O)[O-])ccc2Cl)CC1 | ? | 0%[11.6 µM] | 32µM* | ? | -53* | 28µM* | ?
Cc1cc(C(=O)COC(=O)c2cc(Cl)c(O)c(Cl)c2)c(C)n1C | 20µM* | 50µM* | 16µM* | 79µM* | -64* | . | ?
COc1cc(-c2oc3cc(O)cc(O)c3c(=O)c2O[C@@H]2O[C@H](CO)[C@@H](O)[C@H](O)[C@H]2O)ccc1O | . | . | . | 6%[60.1 µM] | . | . | .

Source: PubChem
